Experiment: small molecules captured by biotinylated probe aFST – biochemical, small-molecule microarray, fluorescence 635/667, stem cell growth factor project, primary screen (AID 1086);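 also: score merges 667 nm fluorescence with signal-to-noise of each printed compound spot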
Settings: higher = more signal

| SMILES | composite z-score |
| --- | --- |
| O=c1cccc(CCc2ccccc2)o1 | -0.104 |
| COc1ccc([Si](C)(C)[C@H]2[C@H](CCn3cc(CCO)nn3)O[C@@]3(C(=O)N(Cc4ccc(N5CCOC5=O)cc4)c4ccccc43)[C@@H]2C)cc1 | 0.147 |
| C=CC[C@@H](OC(=O)Nc1ccc(OC)cc1)c1ccc(O)c2ccccc12 | 0.56 |
| CC(c1ccccc1)C(O)C1C=CC2C(=O)NC(=O)C2N1Nc1ccccn1 (configuration not stated) | 0.421 |
| CC(C)CNC(=O)[C@@H]1c2ccccc2C(=O)N(Cc2cc(C(F)(F)F)cc(C(F)(F)F)c2)[C@H]1c1ccc(CO)cc1 | 0.0438 |
| C[C@]1(C(=O)NCc2ccccc2)c2ccccc2C(=O)N(Cc2cc(F)cc(C(F)(F)F)c2)[C@H]1c1ccc(CO)cc1 | -0.344 |
| O=C1O[C@H](c2ccccc2)[C@H](c2ccccc2)N2[C@H]1[C@@H](C(=O)Nc1nc3ccccc3s1)[C@]1(C(=O)Nc3ccccc31)[C@H]2c1ccc(O)cc1 | 0.521 |
| CN(C)CCCNC(=O)[C@@]1(Cc2ccccc2I)c2ccccc2C(=O)N(Cc2ccccc2C(F)(F)F)[C@H]1c1ccc(CO)cc1 | -0.309 |
| CCCCCN1CC=CC23O[C@@H]4C=CCOC(=O)[C@@H]4[C@H]2C(=O)N(CCCO)[C@@H]3C1=O (some centres not stated) | -0.643 |
| C=C(CCCC)/C(=C/C[C@H](OC(C)=O)c1ccc(CO)o1)c1cnc2ccccc2c1 | 0.13 |
| CC(C)NC(=O)[C@@]1(Cc2ccccc2I)c2ccccc2C(=O)N(Cc2ccccc2)[C@H]1c1ccc(CO)cc1 | 0.612 |
| O=C1C2C=CC(C(O)c3ccc(B(O)O)cc3)N(Nc3ccccc3)C2C(=O)N1c1ccccc1 (configuration not stated) | 0.302 |

— PubChem BioAssay
